In the supplement of paper PMC6555819:

Key:
Assay in all cases: PBM binding z-score (relative to random genomic background probes); higher = stronger binding; sequences stand for … in GC…GCGATTGACAGCGTAGAATGAAGG
[1] = system: RARb homodimer (NR concentration 270 nM)
How it was run: (§1)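 Ligand-free nuclear receptor dimers were applied to custom Agilent 4×180K protein-binding microarrays whose double-stranded probes carried direct-repeat seeds, single-nucleotide variants, half-site ablations and random human genomic background sequences in 34-nt variable regions. Incubation lasted 1 h. Binding z-scores were computed against the random background probes from regression-normalized fluorescence.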

[2] = system: RARg:RXRa (NR concentration 270 nM, RXRa partner concentration 90 nM)
How it was run: as §1

[3] = system: RARg homodimer (NR concentration 270 nM)
How it was run: as §1

[4] = system: RXRa DBDmut IVT, anti-RXR (DBD mutation: RXRa K156A/R161A, NR concentration 90 nM)
How it was run: as §1

[5] = system: RXRa homodimer (NR concentration 180 nM)
How it was run: as §1

[6] = system: THRa:RXRa (NR concentration 90 nM, RXRa partner concentration 90 nM)
How it was run: as §1

[7] = system: THRa homodimer (NR concentration 90 nM)
How it was run: as §1

[8] = system: VDR:RXRa (NR concentration 270 nM, RXRa partner concentration 90 nM)
How it was run: as §1

[9] = system: VDR homodimer (NR concentration 270 nM)
How it was run: as §1

| Sequence | PBM binding z-score [1] | PBM binding z-score [2] | PBM binding z-score [3] | PBM binding z-score [4] | PBM binding z-score [5] | PBM binding z-score [6] | PBM binding z-score [7] | PBM binding z-score [8] | PBM binding z-score [9] |
| --- | --- | --- | --- | --- | --- | --- | --- | --- | --- |
| CCTATTAGTTGACCATAAGGGCAATCGAAGCTCG | 1.72 | 1.12 | 1.22 | 0.557 | 0.516 | 1.47 | 1.18 | 0.713 | 1.13 |
| TAGCCTAGGTCATTGGGCCAGGATAGTACGCATC | 2.8 | 3.79 | 4.56 | 1.25 | 2.67 | 2.74 | 0.55 | 1.85 | 0.858 |
| ATCTCTAGGTAAGACTCAGTGCAGTGAAGAACGC | 0.192 | 0.0414 | 0.117 | -0.00244 | 0.00631 | 0.285 | 0.26 | -0.0962 | 0.24 |
| TCGAGTAGTTTAGGGGCATTCAGAATGGCGTCGA | 0.436 | 0.014 | -0.0825 | 0.68 | 0.467 | 1.33 | 0.108 | 0.605 | 1.55 |
| TCATATAGGTAAAGGTGGAAGTCGAACGATATGA | 0.0636 | 0.544 | 0.404 | 1.02 | 0.958 | -0.14 | -0.387 | 0.368 | 0.109 |
| CAAACTAGGTCAAGGTCAATGTCGGTTTGTGCCA | 5.09 | 5.85 | 6.81 | 2.94 | 5.18 | 4.41 | 3.82 | 4.81 | 4.11 |
| AGTCAAAGTTCAGGACGAGGTAACGTAGAGCACG | 3.39 | 4.8 | 4.77 | 2.61 | 3.06 | 4.07 | 1.71 | 2.91 | 2.15 |
| AGCATGAGGTTAAGATCAGGGAAACAGAATACAT | 0.891 | 2.08 | 1.62 | 0.954 | 2.58 | 2.66 | 0.635 | 1.36 | 0.646 |
| ATATGTAGGTTAAGGGACATTCAGGTTGGTTCGC | 1.6 | 1.28 | 1.27 | 0.615 | 1.25 | 1.14 | 0.815 | 1.07 | 1.69 |
| AGAATGAGGTTATTAAGATCCGGGAATTGCGGTC | 0.644 | 0.904 | 0.682 | 1.93 | 1.68 | 2.29 | 0.695 | 1.08 | 0.784 |
| TCTAGTTGGTCACAGGTCACACACTCGAAATGCG | 3.55 | 3.75 | 3.33 | 1.62 | 3.83 | 2.96 | 1.97 | 2.95 | 1.7 |
| CGAACTAGGTCAAGGACCGTGAATCTCCGCACGC | 2.79 | 3.42 | 4.01 | 1.15 | 2.32 | 2.46 | 0.938 | 0.799 | -0.163 |
| TGAATGAGGTTATAGATCAGGGAACGTGGCGTCG | 0.339 | 1.36 | 1.02 | 0.491 | 2 | 2.05 | 0.416 | 1.06 | 0.618 |
| TCAAGTAGGTTAGTCGGGGCATTCAGCCAACATA | 0.846 | 0.431 | 0.362 | 1.46 | 0.586 | 1.26 | 0.656 | 2.43 | 0.907 |
| ACTCGCAGGCCAAGGGTCACTCAAGATTAGTCCG | 3.81 | 4.36 | 3.98 | 1.03 | 3.97 | 2.95 | 0.204 | 2.89 | 0.901 |
| CTCGAAAGGTCGTGCTCAGGAGAGTATACCAAAC | 2.52 | 4.36 | 4.09 | 1.88 | 5.03 | 2.64 | 0.423 | 2.92 | 1.36 |
| TAGCCTACGTCATTCAGGGGCCAGTATAGAAAGC | 0.534 | 0.54 | 0.097 | -0.122 | 0.286 | 0.215 | -0.39 | -0.219 | -0.343 |
| GATGCAGGGTCAAGGCCAGAGTACGCGTATTGAT | 3.44 | 5.2 | 4.79 | 1.98 | 5.72 | 3.46 | 0.878 | 4.21 | 1.78 |
| ATCGACAGGTCGACGAGGTGAGTATACACCGTTT | 0.949 | 1.55 | 1.78 | 0.12 | 1.58 | 2.58 | 0.428 | 2.85 | 0.49 |
| TCTATTATTTGATTAGGGCAACCGAAACAGCGGA | 0.742 | 0.671 | 0.596 | 1.27 | 0.751 | 0.898 | 1.07 | 0.857 | 1.47 |
| TCATATAGGTAATACAGGTGAGAGTCGGCATCTA | 0.373 | 0.339 | 0.708 | 1.4 | 0.681 | 0.631 | 0.164 | 0.85 | 0.172 |
| ACTATTAGTTGAGGCGAGGGCAACCGATAGGTTG | 1.3 | 0.575 | 0.748 | 0.263 | 0.386 | 2.43 | 0.721 | 0.632 | 0.813 |
| TCTCGGAGCACACGAAAGGTCAGAGCTCGACATC | 4.06 | 3.96 | 3.53 | 0.437 | 3.98 | 2.41 | -0.342 | 2.26 | -0.387 |
| TAGCCTAGGTCAAATCGGGCCAGTATACGCTATA | 2.7 | 4.3 | 4.47 | 0.997 | 3.31 | 4.59 | 0.89 | 2.7 | 0.378 |
| TAGCCTAGGTCATGCGGGCCAGTAGAGTGTCGGC | 3.12 | 3.98 | 4.71 | 0.541 | 3.5 | 2.96 | 0.801 | 2.95 | 0.486 |
| GTACCAAGGGGAATAGGTCGTTGATGAGTAGGCG | 0.74 | 0.528 | 0.371 | -0.365 | 0.651 | 0.124 | -0.309 | 0.104 | 0.49 |
